Reference: PubChem BioAssay AID1508600 (Functional Genomics Laboratory (NCATS/FGL), 2020)
Screen size: about 53,000 sequences; about 3,700 (7%) were called active.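 Rule for the calls: active = gene knockdowns whose robust z-score for IL-1 alpha signal is at least 2 or at most -2, so actives lie on both sides; inactive = the rest.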 Shown is part of a subset that was picked to be rich in actives.

Experiment: Components of the Cytosolic LPS Sensing Pathway: Gene Identification via Genome-wide siRNA Screen
Conditions: RAW264.7 macrophages, IL-1a HTRF, actives lie on both sides, screened at 100 nM (by protocol), cells primed 5 h with Pam3CSK4 first
Description: Non-canonical inflammasome activation by cytosolic LPS is a critical component of the host response to Gram-negative bacterial infection, however we lack a comprehensive understanding of the cellular processes that control this pathway. Here we describe a genome-wide siRNA screen to identify genes regulating the mouse macrophage IL-1 alpha response to cytosolic LPS.
RAW264.7 cells were maintained in complete DMEM media, comprising DMEM with 4.5 g/L glucose, 10% FBS (Gemini Bio-Products, West Sacramento, CA), 2 mM Glutamine (Lonza) and 20 mM HEPES (Lonza), hereafter complete DMEM.
The RNAi screen was conducted in 384-well format using the Ambion Silencer Mouse Genome siRNA Library (#4391425), which consists of three unique, nonoverlapping, nonpooled siRNAs for each of 17,000 gene targets. siRNA reagents ([…]) were stamped into 384-well white flat-bottom microplates (Corning, 3570) using a Velocity11 VPrep liquid handling system (Agilent) integrated into a BioCel robotic platform (Agilent) in columns 1-22, leaving columns 23-24 empty for negative (Ambion, Negative control #1) and positive (mouse Casp4) controls, respectively. The median value of each plate's negative control column was used to normalize sample wells, and the positive control was used to assess transfection efficiency and assay performance.
Lipofectamine RNAiMAX Transfection Reagent ([…]; Invitrogen) was added in […] serum-free, antibiotic-free media to plate wells using a Thermo Scientific Matrix WellMate and Microplate Stacker. Plates were incubated for 45 min at room temperature to allow for the sufficient formation of siRNA-lipid complexes. Cells were seeded at a density of 1x10^4 cells per well in 20 microL media containing 20% (vol/vol) FBS without antibiotics. The final concentration of siRNA in each well was 100 nM. Cells were cultured for 48h at 37 degrees C in 5% CO2 before addition of […] of TLR ligand Pam3CSK4 for 5 hours. The medium was then removed, replaced with […] growth media and cell were transfected with […] of LipidA and TransIT-TKO (Mirus) for 24 hour. At the end of the LipidA treatment, […] of supernatant was transferred to a 384 Greiner Bio-one non-binding low volume plate and […] of IL-1a HTRF reagent (Cisbio, 62MIL1APEH) was added and incubated at room temperature overnight. The plates were read on an EnVision plate reader (PerkinElmer). Cell viability was measured by adding 20ul Cell Titer Glo to the original plate and running a luminescence read on the EnVision. The quantified IL-1a signal for each siRNA gene-targeted well was divided by the median of the negative control wells and multiplied by 100 to achieve a negative control normalized value for each well/siRNA. This normalized value was then used to generate a robust z-score by first taking the log of each value and then by subtracting the median and dividing by the […].

Row | Sequence | z-score
1 | GGAUACAAUCAUCGCCAUCTT against Olfr101 | 1.3 (inactive)
2 | CCUAGUACUUCGAAGAAAGTT against Tmem255a | -2.62 (active)
3 | CGCACAUGUAGUUAAUAAATT against Iqcg | -0.96 (inactive)
4 | GGUUCUUAAUGCAUUCCCGTT against Cyp2d9 | -0.786 (inactive)
5 | CGAUGACGAUGCCUAACCATT against Dgkeos | -2.34 (active)
6 | CAGAUCCAUCUCUUAAUGGTT against Olfr204 | 0.383 (inactive)
7 | GAUGUUUCAGAACAUUCUUTT against Cadps | 0.436 (inactive)
8 | GAAGUCGGUGGACAAGAACTT against Cebpa | 0.662 (inactive)
9 | GGAAGGUGAUGAAUCAGCCTT against Wwtr1 | -2.74 (active)
10 | CCAACCAAAGAUGAAUUGUTT against Usp19 | -0.445 (inactive)
11 | GCUGCAUUCGGUUACCACUTT against Olfml2b | 0.677 (inactive)
12 | GGAACUUCUCAAAAGGCUGTT against Tspoap1 | -0.0418 (inactive)
13 | GCCCAGAGAAUGACCUAUATT against 9130019O22Rik | 0.54 (inactive)
14 | GCUAGAUAUCCGGAACCAATT against Ndufv3 | -0.752 (inactive)
15 | GCACUCCACUCUUCCAUCATT against Cxcl16 | 0.35 (inactive)
16 | AUGCGUCCUUCACCAACGATT against Tmem158 | -3.28 (active)
17 | CCUGGAGAUUCAGUACGAATT against Krt25 | 1.55 (inactive)
18 | GGCAAAAUAUUGCACAGCGTT against Tsga10 | -0.474 (inactive)
19 | GCAUCCUGAUCACUUAACATT against Cep170 | -0.732 (inactive)
20 | GAGCAUCCGCUACUUGGUATT against Nmnat1 | 0.0484 (inactive)
21 | GGGAAGAAGCUAAAGAAGATT against Wipf1 | 1.44 (inactive)
22 | CGGUGUUUGAAAUCGUGCATT against Dgcr6 | 0.533 (inactive)

Row | Sequence | z-score
23 | CGAAAAGGUGGACUUUUAGTT against Rnf4 | -0.545 (inactive)
24 | GGGUUGACCACUAUUUCUGTT against Olfr1338 | -1.06 (inactive)
25 | GGAGUUUUCAAAAAACAGATT against Dsc2 | -0.356 (inactive)
26 | CCAAAAUCGGGAAAGGAAATT against Ldb2 | -0.00816 (inactive)
27 | GGUUUUAAAGCAAUGAGCATT against Olfr995 | -1.2 (inactive)
28 | GCAUCUCAAGGAUCUUCGGTT against Syngr4 | -0.0821 (inactive)
29 | CCUUACCACUUGAAGAUGGTT against Ephx1 | -1.2 (inactive)
30 | GGGACAUGGUCAUCACUAGTT against Clvs2 | -1.71 (inactive)
31 | GCUGUCCUACUGAGCUUGCTT against Gdpgp1 | -0.0224 (inactive)
32 | CGGAGUUCAGCAUUUACCCTT against Shld2 | 0.428 (inactive)
33 | CCACGUCCUCUACUUGUAUTT against Nmbr | -0.813 (inactive)
34 | GGAUGGUACAGGUCUGGUGTT against Fgfr3 | 4.82 (active)
35 | GAUUUUCCUCUACUGUCCUTT against U90926 | -0.532 (inactive)
36 | GGACCUGGAUCUAUCCUACTT against Lrfn1 | -0.969 (inactive)
37 | GCCACUCAGAGUGUGGAGUTT against Ddx20 | -0.95 (inactive)
38 | CGGGAAGAGUACUUGUUUUTT against Cfl1 | 0.153 (inactive)
39 | GGAAGAAUCGGAUCAAGAUTT against Dpep2 | 0.153 (inactive)
40 | CCCAAUAACAUCUUAAGAUTT against Lyn | -0.254 (inactive)
41 | GCAGUAUAAGAAUUUCAUGTT against Thada | -0.325 (inactive)
42 | CCGAUAAAAGAUGACCUCATT against D17H6S56E-5 | -0.241 (inactive)
43 | GCAAAUGCACACUCUAGGATT against Ptprn2 | -0.0741 (inactive)
44 | GGAGAAUGACUACUAUACUTT against Stt3a | -0.127 (inactive)

Row | Sequence | z-score
45 | GCAGCUUUUUGAGGUGUUATT against Slc9a7 | 3.07 (active)
46 | GCAUACUUAGGAUACACGCTT against A830005F24Rik | -0.647 (inactive)
47 | GUGAAGAGGAGCAGGACUUTT against Klrc3 | 0.261 (inactive)
48 | GGAUUUUGCUCAGACGACATT against Taf1a | 0.291 (inactive)
49 | GCUGUCGACUUUAAAAGGUTT against Pcdhga7 | -0.356 (inactive)
50 | GCUACAGCUAUAUCGCUAUTT against Cnot8 | 0.625 (inactive)
51 | GGAAUCCUGGAUUGAGGAATT against Rhod | 0.394 (inactive)
52 | GGUGCAAAUGUUCUCAUCUTT against Mfsd4b1 | 2.11 (active)
53 | CCCGGGUCUUUGAUAUCUUTT against Evi5l | 2.03 (active)
54 | GGCAACCAGAUAUUUGUUATT against Myef2 | 0.549 (inactive)
55 | GGACUCUGAUCUCUAUCAGTT against Tac2 | -0.357 (inactive)
56 | GGUAACUGUUACACAAAUCTT against Tmem161b | -0.291 (inactive)
57 | GGAGUCCUACGUCAAAGAATT against Pigz | -0.251 (inactive)
58 | CGUGAAGGAAACUUUUCAGTT against Prmt9 | -1.45 (inactive)
59 | GGAACUGACAGCUAUGAACTT against Atp6v1d | -0.845 (inactive)
60 | GGGAACCAUCAAUAGGCACTT against Apol7a | 0.923 (inactive)
61 | GGCAAUGAGUCUGACCUCUTT against Capg | -1.39 (inactive)
62 | CGUUUAUUGUAACCAGAAUTT against Fam168b | 0.263 (inactive)
63 | CCCGGAAUGUUUAGUAUCGTT against Fermt1 | -1.25 (inactive)
64 | GGGAGUCUGGUGGAUUGAUTT against Rln1 | 0.0253 (inactive)
65 | GAUCUAGGACAGCUUAGAUTT against Avpr1b | -0.955 (inactive)
66 | CGAGCUUCGGAGGAAGUGATT against Zc3hav1l | -0.743 (inactive)

Row | Sequence | z-score
67 | GGUUGUCAUUCUUAUCCUUTT against Mageb1 | 0.57 (inactive)
68 | GGAAGCAUUGAUUUUCAUCTT against Prok2 | 1.82 (inactive)
69 | GGAACCUACCUCACCUUUGTT against Fscn3 | -0.749 (inactive)
70 | CGAACAGAGUCUAAUCUCATT against Ptpn1 | 1.69 (inactive)
71 | GGCUACAUGAGCUGGAGAATT against Insr | 2.71 (active)
72 | GGAGUUCGCACAGAAAUUCTT against Dhdh | -0.619 (inactive)
73 | GGAAGUUACAGAUGUGGCUTT against Nog | -0.879 (inactive)
74 | GGAUCGCUUAGUCUCAUGATT against Inip | -0.493 (inactive)
75 | GCACAUCACAAGAAUUACUTT against Lhfpl1 | -0.0486 (inactive)
76 | GGUUGACUGAAUGAUGGAATT against Tcl1b3 | -0.724 (inactive)
77 | GGACAACUACAUUGUACUGTT against Insr | -1.16 (inactive)
78 | GGACAACCAAAAUGCAUUUTT against Zic3 | 0.517 (inactive)
79 | GCUACAGAAACCCGGGUAGTT against Jsrp1 | -1.46 (inactive)
80 | GGUUACUAUGGAGACCUGGTT against Mia | 0.429 (inactive)
81 | GGAUUCGUAAACUUCAGAUTT against Igf2bp3 | 3.41 (active)
82 | AUGGAAUCCAGUAUAGAGCTT against Cep44 | 0.713 (inactive)
83 | CGGACUUGUUUUUUAGUCUTT against Tnrc18 | 0.164 (inactive)
84 | GGCAUGGACAUUGAUGACATT against Dnajb1 | -0.834 (inactive)
85 | CCUGCAUACGAAGUACAUATT against Bsg | 2.75 (active)
86 | GGAUGACAUGUCAUCAAAGTT against Vmn1r89 | -1.38 (inactive)
87 | GGAGAUAUGGCCAUCACUCTT against Toe1 | 1.11 (inactive)
88 | GGCCUGGAUUCCUUAACAATT against Lgi1 | -3.23 (active)

Row | Sequence | z-score
89 | GGCUCCUGGUUCUACAUCCTT against Itpr2 | -2.54 (active)
90 | GGACCUUUAGCUGGUUUAGTT against Sowaha | 0.559 (inactive)
91 | CGGCAAAUUCGUGAAAAGGTT against Olfr575 | 0.118 (inactive)
92 | GCAGGCAUCGUGUUUACCATT against Cdh20 | 1.86 (inactive)
93 | GGCUUUCAUGUGCCGUUUUTT against Gstm5 | 2.39 (active)
94 | GCCAGCAUAAAUAUACUUUTT against Apol10a | -0.0597 (inactive)
95 | GCCCAUUAAUGGGAUAUAATT against Ccdc134 | 0.148 (inactive)
96 | GGCUUAUAUCUGAUUGAUGTT against Rom1 | -1.17 (inactive)
97 | CCGGUAUUUAGGAACUGCCTT against Irak2 | -1.66 (inactive)
98 | GGCACUUCUUGGACAUCAUTT against Sfxn5 | -0.019 (inactive)
99 | GGUGUUCAGGAGAUGAUGCTT against Cdt1 | 0.0123 (inactive)
100 | GGAGGGAAUGAAAAGUCAATT against Stard7 | 2.09 (active)
101 | GGGUUUAUUUGGUCAAGAUTT against Mpc2 | -0.349 (inactive)
102 | GCUGGGUCCACAUGAAUCATT against Sucnr1 | 2.7 (active)
103 | GCCAUACCCUGAAUUACCATT against Ndnf | -2.01 (active)
104 | CCCAGACAUUACAUGGCCUTT against Cldn6 | -0.935 (inactive)
105 | GGUCUUUGUGUCCACCUACTT against Gpr162 | 0.669 (inactive)
106 | GGAAAUGAGACGAAGGAGGTT against Kpna6 | -0.642 (inactive)
107 | GGAGCUCAUAGACCAGCUUTT against Necab3 | 0.371 (inactive)
